Results on ten compounds are retold here after PubChem BioAssay (NCI).

Compounds without any hit were thinned out: in the full panel of roughly 79,000, 15% have a hit. Values without a mark were called inactive. Activity calls are given as the source filed them. Cut-off read from the data, not from the text of the source: active = growth inhibition above about 70%; inactive = the rest.

The nature of experiment [1]: NCI Yeast Anticancer Drug Screen. Data for the rad50 strain (AID 155).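 Note: 0% = growth of vehicle-only cultures of the same strain.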 Particulars: S. cerevisiae rad50 strain growth inhibition, hits give high values. An outline of the steps: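 Readout: growth inhibition relative to vehicle-treated cultures. Compound exposure was carried out in a genetically defined yeast strain deficient in DNA damage repair.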
Experiment [2] is described as follows: NCI Yeast Anticancer Drug Screen. Data for the mec2-1 strain (AID 157). The settings on record: S. cerevisiae mec2-1 strain, hits give high values. An outline of the steps:
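Vehicle-treated cultures served as reference for growth inhibition of compound-exposed mec2-1 yeast.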

Experiment [3] can be described thus: NCI Yeast Anticancer Drug Screen. Data for the sgs1 mgt1 strain (AID 161).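 Note: 0% = growth of cultures given vehicle only.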 The settings on record: S. cerevisiae sgs1 mgt1 strain, hits give high values. An outline of the steps: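 Mutant yeast exposed to compound; growth scored against vehicle-only wells.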
The nature of experiment [4]: NCI Yeast Anticancer Drug Screen. Data for the cln2 rad14 strain (AID 165).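 Note: 0% = growth equal to vehicle treated cultures.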 The settings on record: S. cerevisiae cln2 rad14 strain, hits give high values. An outline of the steps:
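Each compound was tested on cln2 rad14 yeast. Inhibition of growth was calculated against vehicle-exposed controls.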

Experiment [5] can be described thus: NCI Yeast Anticancer Drug Screen. Data for the bub3 strain (AID 167). Particulars: S. cerevisiae bub3 mutant strain, hits give high values. An outline of the steps:
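Readout: yeast growth inhibition, expressed relative to vehicle-only wells. The test organism is a mutant strain from a panel with lesions in DNA repair or checkpoint genes.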

Experiment [6] in a line: NCI Yeast Anticancer Drug Screen. Data for the mlh1 rad18 strain (AID 175). Particulars: S. cerevisiae mlh1 rad18 strain growth inhibition, hits give high values. An outline of the steps:
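Vehicle-treated cultures served as the reference for growth inhibition in a yeast strain carrying DNA damage repair alterations exposed to each compound.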

[7] abbreviates: at 5.0 µM (retest, dose inferred, filed as 0.5).
[8] abbreviates: at 50.0 µM (retest, dose inferred, filed as 5.0).

Consider `Oc1ccc(-c2ccc3ccccc3c2)cc1`, for which the growth inhibition in experiment [1] (setting [7]) was 2%; in experiment [1] (setting [8]), 98% (active); in experiment [1] (at 50.0 µM), 98.7% (active); in experiment [2] (setting [7]), 6%; in experiment [2] (setting [8]), 97% (active); in experiment [2] (at 50.0 µM) it was 99.3% (active). The growth inhibition in experiment [3] (setting [7]) is -3%; in experiment [3] (setting [8]), 98% (active); in experiment [3] (at 50.0 µM), 99.2% (active); in experiment [4] (setting [7]), 3%; in experiment [4] (setting [8]), 99% (active); in experiment [4] (at 50.0 µM), 98.8% (active). Moreover, the growth inhibition was 1% in experiment [5] (setting [7]); 98% (active) in experiment [5] (setting [8]); 99.2% (active) in experiment [5] (at 50.0 µM); -2% in experiment [6] (setting [7]); 99% (active) in experiment [6] (setting [8]); 99.1% (active) in experiment [6] (at 50.0 µM).
Turning to `CCCCCc1cc(Cl)cc(Cl)c1O`, the growth inhibition is -5% in experiment [1] (setting [7]); 45% in experiment [1] (setting [8]); 60.1% in experiment [1] (at 50.0 µM); -23% in experiment [2] (setting [7]); 0% in experiment [2] (setting [8]); 10.1% in experiment [2] (at 50.0 µM). Moreover, the growth inhibition in experiment [3] (setting [7]) was -5%; in experiment [3] (setting [8]), 26%; in experiment [3] (at 50.0 µM), 67.5%; in experiment [4] (setting [7]), 0%; in experiment [4] (setting [8]), -6%; in experiment [4] (at 50.0 µM) it was -13.2%. Also, the growth inhibition in experiment [5] (setting [7]) was -22%; in experiment [5] (setting [8]), -22%; in experiment [5] (at 50.0 µM), 9.05%; in experiment [6] (setting [7]) it was -3%; in experiment [6] (setting [8]) it was 18%; in experiment [6] (at 50.0 µM) it was 62.1%.
With `O=c1[nH]c(Cc2ccccc2)nc2c1sc1nc3ccccc3n12`, the growth inhibition in experiment [1] (setting [7]) is 36%; in experiment [1] (setting [8]), 86% (active); in experiment [1] (at 50.0 µM), 25.2%; in experiment [2] (setting [7]), 9%; in experiment [2] (setting [8]), 56%; in experiment [2] (at 50.0 µM), -1.95%. Besides, the growth inhibition in experiment [3] (setting [7]) was 19%; in experiment [3] (setting [8]), 92% (active); in experiment [3] (at 50.0 µM) it was -34.2%; in experiment [4] (setting [7]), 28%; in experiment [4] (setting [8]), 81% (active); in experiment [4] (at 50.0 µM), -2.85%. Moreover, the growth inhibition in experiment [5] (setting [7]) is 8%; in experiment [5] (setting [8]), 89% (active); in experiment [5] (at 50.0 µM) it was -33.4%; in experiment [6] (setting [7]), 18%; in experiment [6] (setting [8]), 83% (active); in experiment [6] (at 50.0 µM) it was -7.45%.
Regarding `COc1c(O)ccc2c1CN1CCc3cc4c(cc3C1C2)OCO4` (stereo not given), the growth inhibition is 18% in experiment [1] (setting [7]); 50% in experiment [1] (setting [8]); 65.9% in experiment [1] (at 50.0 µM); 9% in experiment [2] (setting [7]); 21% in experiment [2] (setting [8]); 21.4% in experiment [2] (at 50.0 µM). For the same compound, the growth inhibition is 9% in experiment [3] (setting [7]); 65% in experiment [3] (setting [8]); 49.2% in experiment [3] (at 50.0 µM); 15% in experiment [4] (setting [7]); 22% in experiment [4] (setting [8]); -16.2% in experiment [4] (at 50.0 µM). Also, the growth inhibition in experiment [5] (setting [7]) was 6%; in experiment [5] (setting [8]), 60%; in experiment [5] (at 50.0 µM) it was 50.9%; in experiment [6] (setting [7]), 11%; in experiment [6] (setting [8]) it was 35%; in experiment [6] (at 50.0 µM), 72.2% (active).
In the case of `O=[N+]([O-])c1cccc(C=Nc2ccccc2O)c1`, the growth inhibition in experiment [1] (setting [7]) was 22%; in experiment [1] (setting [8]), 34%; in experiment [1] (at 50.0 µM), 63.1%; in experiment [2] (setting [7]) it was 12%; in experiment [2] (setting [8]), 31%; in experiment [2] (at 50.0 µM) it was 41.8%. Besides, the growth inhibition in experiment [3] (setting [7]) was 13%; in experiment [3] (setting [8]), 35%; in experiment [3] (at 50.0 µM), 52.7%; in experiment [4] (setting [7]), -4%; in experiment [4] (setting [8]) it was 7%; in experiment [4] (at 50.0 µM) it was 17.6%. In addition, the growth inhibition was 23% in experiment [5] (setting [7]); 82% (active) in experiment [5] (setting [8]); 76% (active) in experiment [5] (at 50.0 µM); 24% in experiment [6] (setting [7]); 48% in experiment [6] (setting [8]); 70.8% (active) in experiment [6] (at 50.0 µM).
For the compound `Cc1ccc(S(=O)(=O)OC(COC(=O)c2ccc([N+](=O)[O-])cc2)C2OC(C)(C)OC2C(SCc2ccccc2)SCc2ccccc2)cc1` (stereo not given), the growth inhibition in experiment [1] (setting [7]) is 4%; in experiment [1] (setting [8]) it was 10%; in experiment [1] (at 50.0 µM), 96.8% (active); in experiment [2] (setting [7]), 5%; in experiment [2] (setting [8]), 1%; in experiment [2] (at 50.0 µM), 86.5% (active). In addition, the growth inhibition in experiment [3] (setting [7]) was -1%; in experiment [3] (setting [8]), 5%; in experiment [3] (at 50.0 µM), 95.5% (active); in experiment [4] (setting [7]), 2%; in experiment [4] (setting [8]) it was 8%; in experiment [4] (at 50.0 µM) it was 39.2%. The growth inhibition in experiment [5] (setting [7]) was 17%; in experiment [5] (setting [8]), 23%; in experiment [5] (at 50.0 µM), 89% (active); in experiment [6] (setting [7]) it was 6%; in experiment [6] (setting [8]), -2%; in experiment [6] (at 50.0 µM) it was 93.7% (active).
With `O=C(Nc1ccccc1)c1ccccc1O`, the growth inhibition in experiment [1] (setting [7]) was 2%; in experiment [1] (setting [8]), 93% (active); in experiment [1] (at 50.0 µM), 86.2% (active); in experiment [2] (setting [7]), -2%; in experiment [2] (setting [8]), 91% (active); in experiment [2] (at 50.0 µM) it was 79.5% (active). Further, the growth inhibition was 2% in experiment [3] (setting [7]); 87% (active) in experiment [3] (setting [8]); 92.6% (active) in experiment [3] (at 50.0 µM); -3% in experiment [4] (setting [7]); 84% (active) in experiment [4] (setting [8]); 73.8% (active) in experiment [4] (at 50.0 µM). Besides, the growth inhibition in experiment [5] (setting [7]) was -2%; in experiment [5] (setting [8]), 92% (active); in experiment [5] (at 50.0 µM), 86% (active); in experiment [6] (setting [7]) it was -4%; in experiment [6] (setting [8]), 98% (active); in experiment [6] (at 50.0 µM), 97.2% (active).
For the compound `CN(C)c1ccc(/C=N/c2nc(-c3ccccc3)cs2)cc1`, the growth inhibition was 9% in experiment [1] (setting [7]); 90% (active) in experiment [1] (setting [8]); 94.9% (active) in experiment [1] (at 50.0 µM); 7% in experiment [2] (setting [7]); 96% (active) in experiment [2] (setting [8]); 98.4% (active) in experiment [2] (at 50.0 µM). Also, the growth inhibition in experiment [3] (setting [7]) is 5%; in experiment [3] (setting [8]), 92% (active); in experiment [3] (at 50.0 µM), 98% (active); in experiment [4] (setting [7]), 2%; in experiment [4] (setting [8]), 89% (active); in experiment [4] (at 50.0 µM), 97.2% (active). For the same compound, the growth inhibition is 1% in experiment [5] (setting [7]); 93% (active) in experiment [5] (setting [8]); 93.2% (active) in experiment [5] (at 50.0 µM); 23% in experiment [6] (setting [7]); 95% (active) in experiment [6] (setting [8]); 97.8% (active) in experiment [6] (at 50.0 µM).
Take `CN(/N=C/c1ccc(C(=O)O)cc1)C1=NCCCCN1`: the growth inhibition in experiment [1] (setting [7]) was -2%; in experiment [1] (setting [8]), 29%; in experiment [1] (at 50.0 µM) it was 5.85%; in experiment [2] (setting [7]), -4%; in experiment [2] (setting [8]), 25%; in experiment [2] (at 50.0 µM) it was 3.4%. The growth inhibition in experiment [3] (setting [7]) is -2%; in experiment [3] (setting [8]) it was 45%; in experiment [3] (at 50.0 µM) it was -7.95%; in experiment [4] (setting [7]) it was 3%; in experiment [4] (setting [8]), 12%; in experiment [4] (at 50.0 µM), 40.5%. Further, the growth inhibition in experiment [5] (setting [7]) was 2%; in experiment [5] (setting [8]), 28%; in experiment [5] (at 50.0 µM), 3.2%; in experiment [6] (setting [7]), 1%; in experiment [6] (setting [8]), 33%; in experiment [6] (at 50.0 µM), -11.1%.
Consider `c1ccc(-c2c3ccccc3cc3ccc4ccccc4c23)nc1`, for which the growth inhibition is 8% in experiment [1] (setting [7]); 48% in experiment [1] (setting [8]); 78.7% (active) in experiment [1] (at 50.0 µM); -6% in experiment [2] (setting [7]); 40% in experiment [2] (setting [8]); 52.9% in experiment [2] (at 50.0 µM). Further, the growth inhibition is 0% in experiment [3] (setting [7]); -42% in experiment [3] (setting [8]); 62.3% in experiment [3] (at 50.0 µM); 10% in experiment [4] (setting [7]); 45% in experiment [4] (setting [8]); 49.5% in experiment [4] (at 50.0 µM). The growth inhibition was 3% in experiment [5] (setting [7]); 71% (active) in experiment [5] (setting [8]); 71% (active) in experiment [5] (at 50.0 µM); -8% in experiment [6] (setting [7]); 43% in experiment [6] (setting [8]); 81.2% (active) in experiment [6] (at 50.0 µM).
